NPC1 promoter act: activates the NPC1 promoter; AID 485313; Huh7 NPC1 promoter luciferase reporter, 24 h; Potency, µM (highest dose often 9.22 µM), inactives show at the top dose activation, most hits filed as activators; 320,000 tested, 2.4% active; also: % of control where 0% means no effect; nearly all actives have a fitted effect of over 60% in size
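NPC1 promoter–luciferase Huh7 cells; 24 h compound; luminescence.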
SMN2 splice up: SMN2 splice variant enhancement; AID 1458; Potency, µM (top dose mostly 46.1 µM), for the others: at the highest dose activity change, positive = activation, most hits filed as activators; 210,000 tested, 2.8% active; HEK293 SMN2-luciferase splicing reporter, luminescence, 30-36 h; also: % of control where 0% means no effect; nearly all actives have a fitted effect of over 55% in size
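HEK293 cells carry an SMN2 […]–luciferase reporter in which exon 7 inclusion puts luciferase in frame. Cells were plated 10-12 h before compound addition, then incubated 30-36 h at 37C. ONE-Glo luminescence was read; sodium butyrate at 4.5 mM final served as control.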
FLuc modulator: counter-screen for miR-21 project: firefly luciferase inhibitors or activators; P08659; purified FLuc, Km substrates, luminescence inhibition; Potency, µM (highest dose often 57.5 µM), without a hit: top-dose activity change, negative = inhibition, actives largely listed as inhibitors; 360,000 tested, 6.9% active; AID 588342;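 also: plate controls were vehicle for no effect and reference inhibitor for full effect; nearly all actives have a fitted effect of over 55% in size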
Target sequence (P08659 whole entry, looked up): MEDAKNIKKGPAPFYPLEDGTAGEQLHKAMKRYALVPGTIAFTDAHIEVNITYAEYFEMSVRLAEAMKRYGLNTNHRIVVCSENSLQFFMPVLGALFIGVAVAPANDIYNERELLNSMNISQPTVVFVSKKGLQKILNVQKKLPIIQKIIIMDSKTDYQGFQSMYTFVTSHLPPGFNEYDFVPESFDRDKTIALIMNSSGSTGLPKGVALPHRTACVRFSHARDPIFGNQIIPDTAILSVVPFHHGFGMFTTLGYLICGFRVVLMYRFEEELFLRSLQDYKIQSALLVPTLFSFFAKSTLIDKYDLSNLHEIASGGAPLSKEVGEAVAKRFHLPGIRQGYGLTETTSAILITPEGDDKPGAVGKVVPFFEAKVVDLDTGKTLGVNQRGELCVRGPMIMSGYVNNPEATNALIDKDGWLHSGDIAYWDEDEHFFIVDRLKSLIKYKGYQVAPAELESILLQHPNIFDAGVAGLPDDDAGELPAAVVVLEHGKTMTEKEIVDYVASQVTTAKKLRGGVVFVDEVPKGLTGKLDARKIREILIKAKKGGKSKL
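Purified P. pyralis luciferase, 10 nM final, with Km-level 10 uM D-luciferin and 10 uM ATP in 50 mM Tris acetate pH 7.5, 10 mM Mg acetate, 0.01% Tween-20, 0.05% BSA; 6-point qHTS titration about 60 µM downward; luminescence read.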
ELG1 genotoxic: induces genotoxicity in HEK293T cells with luciferase-tagged ELG1. Potency, µM (doses to about 46 µM), without a hit: at the highest dose activity change, positive = activation, actives largely listed as activators. HEK293T ELG1-luciferase reporter, luminescence, 16 h. AID 504466. 330,000 tested, 1.3% active; also: % of control where 0% means no effect; nearly all actives have a fitted effect of over 60% in size
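ELG1-luciferase HEK293T cells, 2,000/well; compound pinned in; 16 hr, 37 °C, 5% CO2; ONE-Glo, 30 min RT; luminescence on CCD imager.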
uPA surface inh: blocks generation of uPA at the cell surface; Potency, µM (top dose mostly 38.3 µM), inactives show top-dose activity change, negative = inhibition, usual class: inhibitors; cell surface uPA generation assay, qHTS; 330,000 tested, 0.31% active; active = well fitted inhibition curve with a large enough effect; inconclusive = small, poorly fitted or top-dose-only effect; inactive = no such curve, though single readings can be large or run the other way; tested in mouse RAW 264.7 cells; also: % is scaled to controls: 0 for no effect and ±100 for the full control effect; nearly all actives have a fitted effect of over 55% in size
Rab9 promoter act: Rab9 promoter activation | 320,000 tested, 2.8% active | AID 485297 | Potency, µM (top dose mostly 9.22 µM), inactives show top-dose activation, negative = inhibition, usual class: activators | Huh7 Rab9 promoter-luciferase reporter, luminescence, 24 h; also: % of control where 0% means no effect; nearly all actives have a fitted effect of over 60% in size
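Huh7 cells stably carrying Rab9 promoter–luciferase reporter, plated 1500 cells/well, compound added after 2 h and incubated 24 h at 37 °C; luciferase luminescence then read after 10 min with detection reagent.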
Numbers without * were called inactive; ? = inconclusive; nt = no result given; [ ] = dose if it differs, or a comment. Hits are enriched below; roughly 7.3% of the tested compounds scored in any of these assays. Unless noted, calls follow the shape of the dose curve; as a rule, active = well fitted curve in the direction sought with a large enough effect; inconclusive = small, poorly fitted or top-dose-only effect, or another doubt; inactive = no such curve, though single readings can be large; an effect the other way counts as inactive or inconclusive. Potency is read from the fitted curve at half-maximal effect.

SMILES	NPC1 promoter act	SMN2 splice up	FLuc modulator	ELG1 genotoxic	uPA surface inh	Rab9 promoter act
CCOC(=O)c1sc(NC(=O)c2ccc(Br)o2)cc1C	4µM*	11µM*	3.4µM*	2.3µM*	-6%	1.6µM*
COc1cccc(CNC(=O)c2ccc(Cl)c(NC3=NC4CS(=O)(=O)CC4S3)c2)c1 (configuration not stated)	0%	nt	0%	0%	-3%	2%
Cc1cccc(-c2noc(-c3ccccc3C(=O)NCC3CCCO3)n2)c1 (configuration not stated)	?	11%	11µM*	1%	-12%	15%
Cc1ccc2nc(-c3ccc(SCC(=O)Nc4nc(C)cs4)nc3)[nH]c2c1	3.5µM*	6.3µM*	0.54µM*	?	2%	2.8µM*
COc1ccc(NC(=O)Cn2c3ncccc3c(=O)n2-c2ccc(C)c(C)c2)c(OC)c1	nt	nt	-5%	nt	nt	nt
NS(=O)(=O)c1ccc2nc(NC(=O)c3ccc4c(c3)OCCO4)sc2c1	-5%	nt	-7%	3%	-17%	3%
COc1ccc(CNC(=O)CN2CCN(c3ccc(F)cc3)CC2)cc1	0%	nt	0%	1%	2%	-5%
O=C(NCc1ccccc1Cl)c1cc2ccccc2o1	nt	4%	?	nt	nt	nt
CCOc1cccc(-c2cc(-c3n[nH]c(=S)n3CC)c3ccccc3n2)c1	8%	-16%	12µM*	-10%	nt	-6%
CCOc1ccc(-c2nnc(SCC(=O)Nc3ccccc3C(F)(F)F)o2)cc1	nt	nt	-14%	nt	nt	nt
Cc1cc(C(=O)COC(=O)C2=NNC(=O)CC2)c(C)n1-c1ccccc1	-4%	-4%	1.9µM*	4%	nt	4%
O=C(CCCOc1ccc(Cl)cc1Cl)Nc1ccccc1C(=O)O	2.5µM*	nt	8.5µM*	17%	-12%	3.5µM*
COc1ccc(-n2nnc(C(=O)Nc3ccccc3F)c2N)cc1	nt	7.1µM*	2.4µM*	nt	nt	nt
COc1ccc(OC)c(-c2csc(NC(=O)Cc3ccccc3)n2)c1	-1%	nt	11µM*	-20%	0%	3%
Cc1ccc2nc(-c3ccccn3)cc(C(=O)N3CCN(c4ncccn4)CC3)c2c1	-1%	13%	19µM*	-12%	6%	-1%
CCOC(=O)c1cn2ccc(C)cc2n1	23%	nt	?	?	-13%	27%
CC(C)c1ccc(NC(=O)COc2ccccc2)cc1	?	nt	17µM*	?	4%	?
Cc1ccccc1C=O	-1%	0%	0%	2%	-2%	-1%
COC(=O)c1sccc1S(=O)(=O)N(CC(=O)Nc1cc(F)ccc1F)c1ccc(C)c(C)c1	nt	nt	-3%	nt	nt	nt
O=C(Nc1ccc(Cl)cn1)c1ccc(Oc2ccccc2)cc1	1.3µM*	nt	3.4µM*	?	-6%	2.2µM*
CCOc1ccc(C(=O)Nc2cccc(-c3nc4cc(Cl)cc(Cl)c4o3)c2)cc1	nt	3%	6%	nt	nt	nt
CCN(CC)C(=O)C1CCCN(c2ncnc3c2cnn3-c2cccc(C)c2)C1 (configuration not stated)	-3%	-18%	?	?	-2%	-7%
Clc1cccc(CSc2ncn(-c3ccccc3)n2)c1	16%	?	19µM*	?	1%	22%
CC1(C)COC(c2ccccc2Cl)OC1	nt	nt	nt	nt	-3%	nt
Cc1ccc(Cn2c(=O)n(Cc3ccccc3Cl)c(=O)c3cccnc32)cc1	nt	-4%	-3%	nt	nt	nt
SMILES	NPC1 promoter act	SMN2 splice up	FLuc modulator	ELG1 genotoxic	uPA surface inh	Rab9 promoter act
O=C(O)c1ccccc1-c1ccc(/C=C2\SC(=O)N(c3ccccc3)C2=O)o1	2.5µM*	nt	13µM*	?	-11%	2µM*
Cc1ccc(CNC(=O)CN2C(=O)C3CCCCN3c3ccc(C(=O)N(C)C)cc32)cc1 (configuration not stated)	nt	nt	2%	nt	nt	nt
CCCn1c(C)nc2c(NCCN3CCCC3)nc(C)nc21	nt	-4%	nt	nt	nt	nt
O=C(NNc1c2ccccc2nc2ccccc12)c1ccc(O)cc1	1%	-45%	17µM*	5%	?	8%
CCc1ccc(NC(=O)CSc2nc(=O)n(Cc3cccnc3)c3c2CCC3)cc1	nt	nt	-1%	nt	nt	nt
Cc1ccc2cccc(NC(=O)c3cccc4c(Br)cccc34)c2n1	nt	15%	-1%	nt	nt	nt
Cc1cc(N)ccc1N=Nc1c(C)n(C)n(-c2ccccc2)c1=O	26%	-4%[1.84 µM]	?	?	?	?
C=CCCCCCCCCCCCc1ccco1	nt	0%	nt	nt	nt	nt
O=C(O)c1ccc(-c2nnc(-c3ccccc3)o2)cc1	0.32µM*	nt	5.4µM*	?	-25%	?
Nc1ccccc1C(=O)NNC(=O)C(=O)/C=C(\O)c1ccccc1	17%	nt	13µM*	15%	-8%	21%
O=C1N/C(=N/N=C/c2ccccc2O)SC1Cc1ccc(F)cc1 (configuration not stated)	-4%	nt	5%	-4%	1%	20%
CC1CCN(CCCn2c(=S)[nH]c3c(sc4ccc([N+](=O)[O-])cc43)c2=O)CC1	7%	15%	-5%	4%	3%	0%
Cc1cccc(-n2c(C)cc(/C=N/O)c2C)c1	7%	-8%	-13%	1%	16%	-2%
O=C(NCc1cccc(Cl)c1)c1ccc2c(c1)OCCO2	19%	nt	?	11%	0%	24%
C/C(=N\NC(=O)COc1ccc(C(C)(C)C)cc1)c1ccc(OC(F)F)cc1	3%	-5%	?	-2%	3%	1%
Cn1c(O)c(/C=N/NC(=O)c2cc3ccccc3cc2O)c2ccccc21	?	nt	17µM*	?	1%	3.5µM*
COC(=O)c1ccc(CN2CCN(CC=C(C)C)C(CCO)C2)cc1 (configuration not stated)	-1%	nt	17µM*	2%	0%	-2%
COc1cc(/C=C/c2nc3cc(Cl)ccc3c(=O)n2-c2cccc(C(F)(F)F)c2)cc(OC)c1OC	nt	nt	-2%	nt	nt	nt
Cc1cc(O)ccc1Nc1nc(-c2cccs2)cs1	?	?	0.54µM*	3.3µM*	-16%	?
COc1ccc(NC(=O)COC(=O)Cc2ccc(-c3ccccc3)cc2)c(OC)c1	-6%	4%	13µM*	1%	3%	1%
CC(=O)c1ccc(N/C=C\C(=O)c2ccc(C)cc2)cc1	2.5µM*	16µM*	1.9µM*	8.2µM*	2%	4µM*
O=C(O)c1ccccc1C(=O)Nc1ccc(-c2csc(-c3ccccc3)n2)cc1	5%	72%	17µM*	?	-8%	20%
N#Cc1cc2c(nc1SC1CC(=O)N(c3ccccc3)C1=O)CCC2 (configuration not stated)	-11%	-78%	11µM*	3%	-1%	-13%
CCOc1ccc(N/C=C/C(=O)c2ccccc2)c([N+](=O)[O-])c1	0.1µM*	0.56µM*	0.12µM*	?	-14%	0.1µM*
O=C1CN(c2nc(-c3cccnc3)nc3scc(-c4ccccc4)c23)CCN1	0%	27%	?	1%	0%	0%

Screening results as filed in PubChem BioAssay.
